# Screens deposited in PubChem by Broad Institute.
# In the library only some 1.4% were active in any assay of this set; here they are far more common.
# RAD52 inh: RAD52 DNA annealing inhibitors, primary screen, biochemical, FRET, single point, set 2. DNA repair protein RAD52 homolog (Homo sapiens), P43351. 360,000 tested, 0.46% active. recombinant RAD52 DNA annealing, FRET fluorescence. inhibition, % at 18.7 µM;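 active = every replicate showing at least 50% inhibition; inconclusive = mean inhibition at least 50% but not in every replicate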
# ERAP1 HTS inh: human ERAP1 aminopeptidase inhibitors, primary screen, biochemical, single point, plate reader; Endoplasmic reticulum aminopeptidase 1 (Homo sapiens), Q9NZ08; inhibition, % at 10.7 µM; AID 652197, 2013; 340,000 tested, 0.15% active; recombinant ERAP1, Leu-AMC fluorescence, 60 min;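 active = mean replicate inhibition of at least 30%, or all replicates individually reaching that 30% level; inactive = mean below 30% and not every replicate reaching it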
# AF4-AF9 inh: inhibitors of AF4 peptide binding to AF9, primary screen, biochemical, AlphaScreen, biotin-AF4 peptide, FLAG-AF9, single point. Protein AF-9 (Homo sapiens), P42568. inhibition, % at 10 µM. 350,000 tested, 0.47% active;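 active = every replicate reaching a set inhibition limit, whatever the replicate mean, cut at about 25% in these data; inconclusive = mean inhibition reaches that limit but some replicates miss it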
# GSIS activator: GLuc luminescence reporter in INS-1E cells, primary screen for activators of glucose-dependent secretion of insulin; 370,000 tested, 0.61% active; activation, % at 16.6 µM; INS-1E GLuc reporter insulin secretion, 2-3 h;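 active = lowest replicate activation of at least 40%, so every replicate reaches that level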
# RAD54 inh: inhibitors of human RAD54 branch migration, primary screen, biochemical, fluorescence, single point; RAD54 Holliday junction branch migration, FAM/BHQ fluorescence; inhibition, % at 10.4 µM; 360,000 tested, 0.14% active; AID 602329, 2012; DNA repair and recombination protein RAD54-like (Homo sapiens), Q92698;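 active = mean normalized replicate activity at least 40 and at least half of replicates scoring 40 or more; inconclusive = only one of the two criteria met; inactive = mean below 40 and under half of replicates reaching 40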;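 note: inhibitors cause a drop in the FAM fluorescence signal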
# Target sequence (Q92698 whole entry, looked up): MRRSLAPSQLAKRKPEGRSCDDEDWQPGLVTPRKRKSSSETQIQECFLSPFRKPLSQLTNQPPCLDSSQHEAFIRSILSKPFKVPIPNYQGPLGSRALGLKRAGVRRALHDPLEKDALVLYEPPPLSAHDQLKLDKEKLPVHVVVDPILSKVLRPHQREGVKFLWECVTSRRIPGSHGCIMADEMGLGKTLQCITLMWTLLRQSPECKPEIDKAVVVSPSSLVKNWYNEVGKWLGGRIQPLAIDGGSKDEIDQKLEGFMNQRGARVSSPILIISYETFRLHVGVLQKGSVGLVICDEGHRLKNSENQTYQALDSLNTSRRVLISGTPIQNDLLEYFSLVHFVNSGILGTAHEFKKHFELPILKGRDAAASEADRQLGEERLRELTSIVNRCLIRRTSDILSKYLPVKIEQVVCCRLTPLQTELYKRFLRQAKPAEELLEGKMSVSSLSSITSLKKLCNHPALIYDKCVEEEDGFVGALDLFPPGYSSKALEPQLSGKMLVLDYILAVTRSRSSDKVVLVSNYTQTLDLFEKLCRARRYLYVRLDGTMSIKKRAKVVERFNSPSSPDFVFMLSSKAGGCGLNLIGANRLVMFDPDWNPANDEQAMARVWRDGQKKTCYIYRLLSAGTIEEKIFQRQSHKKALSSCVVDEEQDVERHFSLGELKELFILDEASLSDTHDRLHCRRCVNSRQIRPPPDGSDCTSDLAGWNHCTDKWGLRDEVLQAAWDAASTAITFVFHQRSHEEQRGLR
# PGC1a acetyl inh: inhibitors of PGC1a acetylation signal, primary screen, cell-based, U2OS, AlphaScreen, inhibitor mode; inhibition, % at 15.6 µM; 350,000 tested, 0.17% active; AlphaScreen anti-acetyl-lysine; with virally co-expressed GCN5 acetyltransferase;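 active = every replicate shows inhibition of at least 40%; inconclusive = mean inhibition at least 40% but some replicate below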
# A number is an active result; i = inactive; ? = inconclusive; nt = no result given.
SMILES,RAD52 inh,ERAP1 HTS inh,AF4-AF9 inh,GSIS activator,RAD54 inh,PGC1a acetyl inh
COc1cc(NC(=O)c2ccco2)c(OC)cc1NC(=O)c1cc(OC)c(OC)c(OC)c1,nt,nt,nt,i,i,i
Fc1cccc(NCCc2c[nH]c3ccccc23)n1,i,i,i,i,i,nt
CCOc1ccc(CCNC(=O)COC(=O)c2ccc(C)s2)cc1OCC,i,i,i,52,i,nt
CCCCCCC(=O)O,i,i,i,nt,i,i
COc1cccc(CN2C[C@@H]3N[C@H](C2)C3c2ccc(-c3cccc(C#N)c3)cc2)c1 (stereo partly drawn),55,i,i,i,nt,i
C(=N\N1CCN(c2ccccn2)CC1)/c1cccc2ccccc12,i,i,27,i,i,i
C[C@@H]1CCCCO[C@H](CN(C)Cc2ccccc2)[C@@H](C)CN([C@@H](C)CO)C(=O)c2cc(NC(=O)Nc3ccc4c(c3)OCO4)ccc2O1,i,i,37,i,i,i
Cc1nc(NC(=O)c2ccc(Cl)cc2)nc2cc3c(cc12)OCO3,nt,nt,nt,i,i,i
CCCN1CCN(CCCNC(=O)CCn2nc(-c3ccccc3)ccc2=O)CC1,i,i,i,i,i,i
C#CCOCCOCCOCCNc1nc(N2CCN(C(=O)[C@H](CCCN=C(N)N)n3cc(C(N)[C@H](C)CC)nn3)CC2)nc(N2CCN(C(=O)[C@H](CCCN=C(N)N)n3cc(C(N)[C@@H](C)CC)nn3)CC2)n1 (stereo partly drawn),nt,nt,nt,nt,i,nt
COc1cc(N2C(=O)C=CC2=O)c(OC)cc1Cl,i,35.3,i,nt,i,i
C[C@H](CO)N1C[C@H](C)[C@@H](CN(C)C(=O)CCC(F)(F)F)OCCCC[C@H](C)Oc2ccc(NS(=O)(=O)c3cn(C)cn3)cc2C1=O,i,i,i,i,i,i
C[C@@H]1CN([C@@H](C)CO)C(=O)c2cc(C#Cc3ccccc3F)cnc2O[C@@H]1CN(C)C(=O)c1ccc2c(c1)OCO2,i,i,i,i,i,i
FC(F)(F)c1cc(CCN2CCNC[C@@H]2Cc2ccccc2)cc(C(F)(F)F)c1,i,i,27.2,191.1,i,nt
COCCNC(=O)c1ccc(N(C)S(=O)(=O)c2ccc(OC)c(OC)c2)cc1,nt,nt,nt,44,i,i
CN(C(=O)c1ccc2c(c1)SC1=NS(=O)(=O)CCN12)C(c1ccccc1)c1ccccc1,nt,nt,nt,93.4,nt,nt
COc1ccc(Nc2ccc(Nc3ccc(OC)cc3)nn2)cc1,i,i,i,i,i,i
COc1ccccc1Nc1nnc(SCC(=O)NC(=O)Nc2ccc3c(c2)OCCO3)s1,nt,nt,nt,81,nt,nt
CO[C@H]1CN(C)C(=O)c2cc(NC(=O)C3CC3)ccc2OC[C@@H](C)N(C(=O)c2cccnc2)C[C@@H]1C,i,i,i,i,i,i
COc1ccc(N=Nc2cc(OC)c(N)cc2OC)cc1,i,i,31.5,i,i,i
COc1ccccc1CCn1cnc(-c2ccc(F)cc2F)c1CC(C)C,i,i,i,nt,nt,nt
COc1ccc(NC(=O)N2[C@@H]3CNC[C@H]2C3c2ccc(/C=C/c3ccccc3)cc2)cc1 (stereo partly drawn),55,i,i,i,nt,i
CC1=CC(=O)C=C(C)C1=NOS(=O)(=O)c1ccccc1,nt,nt,nt,186.1,i,i
O=C(Nc1ccc2oc(-c3cccnc3)nc2c1)c1ccc2c(c1)OCCO2,nt,nt,nt,43,nt,nt
COc1ccc(C(=O)CSC#N)cc1OC,i,i,i,i,nt,nt
SMILES,RAD52 inh,ERAP1 HTS inh,AF4-AF9 inh,GSIS activator,RAD54 inh,PGC1a acetyl inh
COc1ccc(-c2ccc3c(c2)[C@H]2[C@H](CCN2S(=O)(=O)c2ccc(OC)cc2)[C@H](CO)N3)cc1,nt,nt,nt,i,i,i
O=S(=O)([O-])CCC[n+]1ccc(Oc2ccccc2)cc1,i,50,i,i,i,i
COc1ccc2c3c(n(C)c2c1)[C@H](CO)NCC31CCN(Cc2cc(F)ccc2F)CC1,i,i,26,i,nt,i
CO[C@H]1CN(C)C(=O)c2cc(NC(=O)C3CCCC3)ccc2OC[C@@H](C)N(C(C)=O)C[C@@H]1C,nt,nt,nt,i,i,i
Cc1ccc2nc(-c3ccc(NC(=O)CCN4C(=O)c5ccccc5C4=O)cc3)sc2c1,i,i,i,nt,i,i
COc1ccc(CN(C)C[C@@H]2OCCCC[C@@H](C)Oc3ccc(NC(=O)Nc4ccc5c(c4)OCO5)cc3C(=O)N([C@H](C)CO)C[C@H]2C)cc1,55,i,i,i,i,i
CCCCCCCCCCCCCCCCn1cc[n+](C)c1,83,79,i,186,nt,nt
CCC(=O)N(C)C[C@H]1Oc2cc(C#Cc3ccncc3)ccc2S(=O)(=O)N([C@@H](C)CO)C[C@H]1C,i,i,i,i,i,i
C[C@H](CO)N1C[C@H](C)[C@H](CN(C)C(=O)NC2CCCCC2)Oc2ccc(NS(=O)(=O)c3cn(C)cn3)cc2CC1=O,nt,nt,nt,i,i,i
CCCCn1c(NCc2ccncc2)nc2ccccc21,i,i,i,i,i,i
CNC(=O)C[C@H]1CC[C@@H]2[C@H](COc3ccc(NC(=O)Nc4cc(C)cc(C)c4)cc3C(=O)N2C)O1,i,i,i,i,i,i
C[C@H]1CN([C@@H](C)CO)C(=O)c2cc(-c3ccc(F)cc3)cnc2O[C@@H]1CN(C)C(=O)c1ccncc1,nt,nt,nt,i,nt,i
N#Cc1cccc(C#N)c1NCC1CCCO1 (stereo not drawn),i,i,i,i,i,43.0
CCCCn1c(N)c(N(CC)C(=O)c2ccco2)c(=O)[nH]c1=O,i,84,i,i,i,i
Cc1ccc(S(=O)(=O)NCC[C@H]2CC[C@H](NC(=O)NC(C)C)[C@@H](CO)O2)cc1,i,i,i,i,i,i
CCC(=O)/C=C1/Sc2ccccc2N1CC,nt,nt,nt,i,i,i
CCCCc1c(-c2cccc(OC)c2)ncn1CCc1ccccc1OC,i,i,i,80.0,nt,nt
Cc1ccc(NC(=O)CSCC(=O)Nc2nnc(C)s2)cc1,i,i,i,47.3,i,i
O=C(C[C@H]1C[C@H]2c3cc(NC(=O)Nc4ccccc4)ccc3O[C@H]2[C@@H](CO)O1)NCc1ccncc1,i,i,i,i,i,i
CC(=O)Nc1ccc(NC2=C/C(=N/S(=O)(=O)c3cccs3)c3ccccc3C2=O)cc1,i,i,i,i,nt,70
COc1ccc(NC(=O)N(C)C[C@H]2OCCCC[C@@H](C)Oc3ccc(NS(=O)(=O)c4ccccc4)cc3C(=O)N([C@H](C)CO)C[C@@H]2C)cc1,98.8,i,i,i,i,i
COc1ccc2c3c([nH]c2c1)[C@@H](CO)NCC31CCN(C(=O)Nc2ccccc2F)CC1,68.5,nt,i,i,nt,i
CN1CCN(c2nc(-c3ccccc3Cl)nc3ccccc23)CC1,i,i,i,i,i,i
COc1ccc(-c2cc(C(=O)N3CCCCCC3)no2)cc1OC,i,i,i,50.8,i,nt
CC(C)=CCC[C@H](C)C[C@@H]1Cc2[nH]c(=S)[nH]c(=O)c2[C@@H](c2ccc(F)cc2)O1,i,i,i,255,nt,nt
CC(C)(C)c1ccc(OCCNCc2ccccc2)cc1,i,i,i,i,i,i
COc1ccc(-c2cnc3c(c2)C(=O)N([C@H](C)CO)C[C@H](C)[C@H](CN(C)S(=O)(=O)c2ccc(OC)cc2)O3)cc1,nt,nt,nt,i,nt,i
C[C@H]1CCCCO[C@H](CN(C)C(=O)c2ccncc2)[C@@H](C)CN([C@@H](C)CO)C(=O)c2cc(NS(=O)(=O)c3ccc(F)cc3)ccc2O1,i,i,i,i,i,i
